Assay results taken from PubChem BioAssay AID2253 (Southern Research Specialized Biocontainment Screening …, 2010).
About 1,300 (59%) of roughly 2,200 compounds were called active. The set was probably picked from earlier hits. A selection follows. Measured potencies and affinities stand elsewhere. Values without a mark were called inactive. How the calls were made is not given here.

assay: THP-1 cell cytotoxicity, dose response, cytotoxicity control for Salmonella PhoP regulon inhibitors, S. typhimurium screen hits (AID 2253); conditions: THP-1 viability, CellTiter-Glo luminescence, 72 h; series mostly up to 50 µM; viability: at the top concentration

SMILES	viability
NC1CCN(c2c(F)cc3c(=O)c(C(=O)O)cn(C4CC4)c3c2Cl)C1 (configuration not stated)	93.8%
Cc1ccc(CCNC(=O)C2CCN(S(=O)(=O)N3CCCC3)CC2)cc1	91.8%
Cc1ccc(CCNC(=O)C2CCCN(S(=O)(=O)c3c(C)noc3C)C2)cc1 (configuration not stated)	94.9%
O=C(CSc1nccc(=O)[nH]1)N1c2ccccc2CCc2ccccc21	96.8%
CCN(CCO)Cc1csc2ccccc12	108%
Cc1cc(C(=O)N/N=C/c2cccc([N+](=O)[O-])c2O)n[nH]1	108%
Cc1nc2ccccn2c1C(=O)N/N=C/c1ccccc1[N+](=O)[O-]	91.7%
O=C(N/N=C/c1cccn1-c1ccc([N+](=O)[O-])cc1)C(O)c1ccccc1 (configuration not stated)	102%
Cc1cc(C(=O)N/N=C/C=C/c2ccc3c(c2)OCO3)n[nH]1	92.8%
CC1(C)CC2CC(C)(CN2C(=O)COC(=O)c2n[nH]c(=O)c3ccccc23)C1 (configuration not stated)	83.8%
CCOC(=O)c1sc2nccc(N(C)C)c2c1N=CNOCc1c(F)cccc1Cl	88.5%
O=C(CCCNS(=O)(=O)c1ccccc1)NCc1ccco1	101%
O=C(Cn1cnc2ccccc2c1=O)NCc1ccco1	102%
O=C1CSC(=S)N1c1ccc(F)cc1	89.2%
COc1ccc(OC)c(C(=O)C2COC(=O)C2)c1 (configuration not stated)	89.6%
Cc1cc2ncn(CC(O)COc3cccc(C(=O)O)c3)c2cc1C (configuration not stated)	101%

SMILES	viability
COc1ccc(C2C(C(=O)c3cccs3)=C(O)C(=O)N2c2nnc(C)s2)cc1OC (configuration not stated)	103%
Brc1ccc(OCCn2ccnc2)cc1	82.7%
Clc1ccccc1OCCn1ccnc1	98.8%
COc1ccc2c(c1)cc1n2CCN2CCCN=C12	87.6%
CCn1cc(C(=O)NCc2ccncc2)c(=O)c2cc(F)c(N3CCN(C(=O)c4ccco4)CC3)cc21	91.7%
O=C1CC(N2CCN(Cc3ccccc3)CC2)C(=O)N1c1ccccc1 (configuration not stated)	84.8%
C(=N\N1CCN(Cc2ccccc2)CC1)/c1cccnc1	83.5%
O=C(CCCOc1ccccc1)N1CCCc2ccccc21	84.2%
CC(C)(C)c1ccc(-c2n[nH]c(=S)n2/N=C/c2ccncc2)cc1	94.9%
O=C(CCN1CCc2ccccc2C1)Nc1ccccc1F	93% [at 25 µM]
CCn1nnc(-c2ccccc2NC(=O)c2ccc(-n3cnnn3)cc2)n1	106%
N#Cc1nc(-c2cccs2)oc1NCCCN1CCOCC1	104%
CCOc1ccc(/C(O)=C2\C(=O)C(=O)N(CCN(C)C)C2c2cccc(OC)c2OC)cc1Cl (configuration not stated)	91.8%
O=C(CCn1nnc(-c2cccs2)n1)NCc1ccccc1Cl	92.5%
COc1ccc(C(=O)COc2nc(C)cc(C)c2C#N)cc1	87.9%
CCc1nc2cc(Cl)c(Cl)cc2[nH]1	94.8%
